# Data from PubChem BioAssay (NCATS).
# Where “and” joins values, the source holds several entries; their conditions need not be identical. Identical values can stand only once. Results filed as inconclusive are left out. Where a call stands in place of a potency, no number is given. Calls of active or inactive are those of the source. Unless noted, the call rests on the fitted dose curve; in most records, active means well fitted curve in the direction sought with a large enough effect; inconclusive means small, poorly fitted or top-dose-only effect, or another doubt; inactive means no such curve, though single readings can be large; an effect the other way counts as inactive or inconclusive.
# Tests used:
# [1] = target: Ubiquitin carboxyl-terminal hydrolase 1 (Homo sapiens) (UniProt O94782); experiment: Inhibitors of USP1/UAF1: Pilot qHTS (AID 504865); further: nearly all actives have a fitted effect of over 35% in size; further: potency means the concentration at half of the fitted maximal effect
# How it was run: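 1nM USP1/UAF1 + cpd, 15 min RT; start w/ Ub-Rho 150nM final; kinetic FL 480/540 nm, 6 reads q60 s. Buffer 50mM HEPES pH 7.8, 0.5mM EDTA, 1mM TCEP, 0.01% Tween-20, 0.1 mg/ml BSA.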
# [2] = target: Peptidyl-prolyl cis-trans isomerase NIMA-interacting 1 (Homo sapiens) (UniProt Q13526); experiment: qHTS Validation Assay to Find Inhibitors of Pin1 (AID 504536; active means well fitted inhibition curve with a large enough effect in the polarisation, with a control signal flat, not every such curve was filed as active; the % refers to the polarisation)
# How it was run: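 Fluorescence polarization competition: compounds (titration) displace HiFluor-488-labeled Pin1-1b peptide from Pin1 (0.3 uM final) in pH 7.5 HEPES buffer with DTT, 10 min at room temperature; %Activity normalized to no-enzyme wells, curves fitted.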
# [3] = target: Phosphoglycerate kinase, glycosomal (Trypanosoma brucei brucei) (UniProt P07378); experiment: qHTS Validation Assay to Find Inhibitors of Phosphoglycerate Kinase (AID 504547)
# How it was run: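 Substrate/PGK mix plus compound; reaction started with GAPDH (100nM final) to form 1,3-BPG; 60 min RT; Kinase-Glo Plus 10 min; luminescence. TEA 100mM pH 7.6, MgCl2 5mM, Tween-20 0.01%.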
# [4] = target: phosphoglycerate mutase (Leishmania major) (UniProt Q4Q090); experiment: qHTS Validation Assay to Find Inhibitors of Phosphoglycerate Mutase (AID 504548); further: series mostly up to about 58 µM
# How it was run: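 Luminescent end-point read-out via Kinase-GloPlus after a 10-minute development. Reaction: 1.25nM Leishmania major PGAM with substrate and compound, 45 minutes at room temperature in TEA buffer (pH 7.6) with MgCl2 and Tween-20.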
# [5] = qHTS for Inhibitors of ATXN expression: Validation of Cytotoxic Assay (AID 588349);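 further: cells exposed to compound for 72 hr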; further: potency means the concentration at half of the fitted maximal effect
# How it was run: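 HEK293, compound dose series, 72 hr / 37 degrees C; viability via CellTiter Glo (intracellular ATP).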
# [6] = qHTS for Inhibitors of ATXN expression: Validation (AID 588378); further: nearly all actives have a fitted effect of over 75% in size; further: potency means the concentration at half of the fitted maximal effect
# How it was run: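 Cells: HEK293-ATXN2-FFLuc, phenol-red free DMEM, 2 h attachment. Compound pin-transfer, 24 h, 37 degrees C, 5% CO2. CellTiter-Fluor 30 min, Ex405/Em525; Bright-Glo 5 min, luminescence 2 s exposure.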
# [7] = target: DNA dC->dU-editing enzyme APOBEC-3G (Homo sapiens) (UniProt Q9HC16); experiment: qHTS for inhibitors of Vif-A3G interactions: Validation (AID 588379)
# How it was run: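 HeLa cells stably expressing Vif and A3G-eYFP, 700 cells/well, incubated overnight at 37 deg C, then exposed to compound overnight at 37 deg C. Inhibition of Vif-mediated degradation read as increased yellow fluorescence (Ex 488/Em 500-530) by laser-scanning cytometry.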
# [8] = target: Vitamin D3 receptor (Homo sapiens) (UniProt P11473); experiment: qHTS assay for small molecule antagonists of vitamin D receptor signaling (AID 588541; calls by dose curve;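 further: receptor activated by calcitriol during compound treatment; series mostly up to about 77 µM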)
# How it was run: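 VDR-UAS-bla HEK293T cells (2000/well, 2% charcoal-stripped FBS) were treated with titrated compounds plus 1-alpha,25-dihydroxyvitamin D3 (50 nM or 3 nM final) for 16 h at 37 C. CCF4 beta-lactamase fluorescence was read; Hill fits gave IC50.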
# [9] = target: Bile acid receptor (Homo sapiens) (UniProt Q96RI1); experiment: qHTS assay for small molecule antagonists of farnesoid X receptor signaling (AID 588526; calls by dose curve)
# How it was run: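 Concentration-response titrations were fitted to the Hill equation for half-maximal inhibition and maximal response, with data normalised to 50 uM chenodeoxycholic acid and DMSO control wells. Cells: FXR-UAS-bla HEK293T, dialyzed FBS.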
# [10] = target: Glucocorticoid receptor (Homo sapiens) (UniProt P04150); experiment: qHTS assay for small molecule agonists of glucocorticoid receptor signaling (AID 588532; active means well fitted curve in the direction sought with a large enough effect in the signal ratio, with a control signal flat; the % refers to the signal ratio); conditions: HeLa MMTV-bla, beta-lactamase ratio, agonist, 18 h; stronger effect = higher value; percent of dexamethasone control, DMSO zero
# How it was run: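 Stimulation of a glucocorticoid response element-driven beta-lactamase gene was measured in HeLa cells. Responses were scaled between DMSO basal and 0.1 uM dexamethasone, then fitted for half-maximal stimulation.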
# [11] = qHTS assay for small molecule antagonists of peroxisome proliferator-activated receptor delta signaling (AID 588535; active means well fitted inhibition curve with a large enough effect in the signal ratio, with a control signal flat, not every such curve was filed as active; the % refers to the signal ratio;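 on max response: cells co-treated with a PPAR-delta agonist as stimulator during compound exposure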); conditions: HEK293T PPARd-UAS-bla, beta-lactamase FRET ratio, 18 h; 460 nm channel
# How it was run: (§1)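 GeneBLAzer PPAR-delta-UAS-bla HEK293T cells in medium with 2% charcoal/dextran FBS were preincubated 5 hrs at 37 C, then given compounds, incubated 18 hrs at 37 C, and read by CCF4 beta-lactamase fluorescence; IC50 from Hill fits.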
# [12] = target: Peroxisome proliferator-activated receptor delta (Homo sapiens) (UniProt Q03181); experiment: as above
# How it was run: as §1
# [13] = target: Peroxisome proliferator-activated receptor gamma (Homo sapiens) (UniProt P37231); experiment: qHTS assay for small molecule antagonists of peroxisome proliferator-activated receptor gamma signaling (AID 588537; active means well fitted inhibition curve with a large enough effect in the signal ratio, with a control signal flat, not every such curve was filed as active; the % refers to the signal ratio;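 further: reporter cells co-stimulated with 50 nM rosiglitazone agonist during compound treatment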)
# How it was run: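 PPAR-gamma-UAS-bla HEK293 cells (3000/well, 1% charcoal/dextran-stripped FBS) were preincubated 6-6.5 h at 37 C, given titrated compounds, then stimulated with 50 nM rosiglitazone for 16 h. Beta-lactamase activity was read with CCF4 dye; IC50 came from Hill fits.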
# [14] = target: Estrogen receptor (Homo sapiens) (UniProt P03372); experiment: qHTS assay for small molecule antagonists of estrogen receptor alpha signaling (AID 588513; active means well fitted curve in the direction sought with a large enough effect in the signal ratio, with a control signal flat, not every such curve was filed as active; the % refers to the signal ratio)
# How it was run: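 Beta-lactamase reporter, antagonist mode, HEK 293 GripTite cells; 0.5nM E2 stimulus, 18 h, 37 C; CCF4 dye 2 h RT; fluorescence. IC50 and efficacy from Hill fits, normalized to E2 and DMSO.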
# [15] = target: Peroxisome proliferator-activated receptor gamma (Homo sapiens) (UniProt P37231); experiment: qHTS assay for small molecule agonists of peroxisome proliferator-activated receptor gamma signaling (AID 588536; active means well fitted curve in the direction sought with a large enough effect in the signal ratio, with a control signal flat, not every such curve was filed as active; the % refers to the signal ratio)
# How it was run: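 Test agents, titrated, stimulated HEK293 UAS-bla cells overnight (16 h, 37 C). Substrate CCF4 was then added for two hours at room temperature before fluorescence reading.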
# [16] = target: Estrogen receptor (Homo sapiens) (UniProt P03372); experiment: qHTS assay for small molecule agonists of estrogen receptor alpha signaling (AID 588514; calls by dose curve; further: nearly all actives have a fitted effect of over 70% in size)
# How it was run: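 Reporter-gene assay. […] controls beta-lactamase in HEK 293 GripTite cells; after 18 hrs with compound, CCF4 substrate is added for 2 hrs and fluorescence is read.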
# [17] = target: Androgen receptor (Homo sapiens) (UniProt P10275); experiment: qHTS assay for small molecule agonists of androgen receptor signaling (AID 588515; active means well fitted curve in the direction sought with a large enough effect in the signal ratio, with a control signal flat; the % refers to the signal ratio); conditions: AR-UAS-bla HEK293, beta-lactamase ratio, agonist 16 h; stronger effect = higher value
# How it was run: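 EC50 and efficacy came from Hill fits of titrations (up to 92 uM) normalized to 30 nM R1881 as 100% and DMSO as 0%. Compound exposure was 16 h at 37 C on AR-UAS-bla HEK293 cells, with a 405/460/530 nm CCF4 fluorescence read.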
# [18] = target: Androgen receptor (Homo sapiens) (UniProt P10275); experiment: qHTS assay for small molecule antagonists of androgen receptor signaling (AID 588516; active means well fitted curve in the direction sought with a large enough effect in the signal ratio, with a control signal flat, not every such curve was filed as active; the % refers to the signal ratio)
# How it was run: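 HEK293 AR-UAS-bla cells, 10% dialyzed FBS medium; cpd titration + R1881 10 nM final, 16 h 37 C; CCF4 2 h RT; FRET ratio; IC50/efficacy via Hill fit.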
# Estrogen receptor (Homo sapiens), sequence (P03372 whole entry, looked up): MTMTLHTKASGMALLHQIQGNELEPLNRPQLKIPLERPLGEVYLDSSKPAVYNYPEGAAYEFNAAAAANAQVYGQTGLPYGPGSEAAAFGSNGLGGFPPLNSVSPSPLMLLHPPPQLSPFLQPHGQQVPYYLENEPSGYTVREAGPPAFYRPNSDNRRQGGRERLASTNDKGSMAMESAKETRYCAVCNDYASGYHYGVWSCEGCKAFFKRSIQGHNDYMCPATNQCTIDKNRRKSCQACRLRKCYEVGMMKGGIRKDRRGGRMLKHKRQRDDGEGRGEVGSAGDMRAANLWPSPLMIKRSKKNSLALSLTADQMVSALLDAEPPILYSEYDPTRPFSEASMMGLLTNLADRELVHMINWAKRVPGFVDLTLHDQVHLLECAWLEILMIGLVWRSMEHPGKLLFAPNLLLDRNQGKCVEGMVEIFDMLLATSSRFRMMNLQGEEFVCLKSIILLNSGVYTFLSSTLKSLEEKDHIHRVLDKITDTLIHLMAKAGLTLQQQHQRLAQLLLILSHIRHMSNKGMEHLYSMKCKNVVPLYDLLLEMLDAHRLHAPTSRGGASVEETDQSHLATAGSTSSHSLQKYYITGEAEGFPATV
# Peptidyl-prolyl cis-trans isomerase NIMA-interacting 1 (Homo sapiens), sequence (Q13526 whole entry, looked up): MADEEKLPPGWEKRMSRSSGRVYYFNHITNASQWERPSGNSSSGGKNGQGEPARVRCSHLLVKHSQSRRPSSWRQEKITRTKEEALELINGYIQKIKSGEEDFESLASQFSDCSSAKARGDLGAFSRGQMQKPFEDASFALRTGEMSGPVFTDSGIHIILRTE
# Ubiquitin carboxyl-terminal hydrolase 1 (Homo sapiens), sequence (O94782 whole entry, looked up): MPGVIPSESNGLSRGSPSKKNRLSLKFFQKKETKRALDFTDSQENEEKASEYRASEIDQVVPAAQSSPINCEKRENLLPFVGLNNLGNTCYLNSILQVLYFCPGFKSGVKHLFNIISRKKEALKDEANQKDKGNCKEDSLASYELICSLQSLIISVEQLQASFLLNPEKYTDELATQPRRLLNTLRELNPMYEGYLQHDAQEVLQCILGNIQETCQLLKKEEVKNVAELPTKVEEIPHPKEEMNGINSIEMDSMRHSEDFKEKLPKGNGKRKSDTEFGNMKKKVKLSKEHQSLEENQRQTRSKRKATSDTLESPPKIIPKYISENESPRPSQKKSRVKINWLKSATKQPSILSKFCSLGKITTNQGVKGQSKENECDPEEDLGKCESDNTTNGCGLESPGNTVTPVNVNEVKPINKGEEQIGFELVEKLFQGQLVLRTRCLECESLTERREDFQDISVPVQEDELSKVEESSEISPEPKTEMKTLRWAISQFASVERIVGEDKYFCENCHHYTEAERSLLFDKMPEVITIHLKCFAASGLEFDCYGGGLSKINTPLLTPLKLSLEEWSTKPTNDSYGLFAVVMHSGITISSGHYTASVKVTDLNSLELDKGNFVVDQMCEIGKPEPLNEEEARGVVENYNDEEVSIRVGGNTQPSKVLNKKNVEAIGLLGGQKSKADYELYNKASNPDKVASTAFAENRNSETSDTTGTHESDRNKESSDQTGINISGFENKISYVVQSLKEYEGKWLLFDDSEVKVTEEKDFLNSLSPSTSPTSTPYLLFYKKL
# phosphoglycerate mutase (Leishmania major), sequence (Q4Q090 1-553): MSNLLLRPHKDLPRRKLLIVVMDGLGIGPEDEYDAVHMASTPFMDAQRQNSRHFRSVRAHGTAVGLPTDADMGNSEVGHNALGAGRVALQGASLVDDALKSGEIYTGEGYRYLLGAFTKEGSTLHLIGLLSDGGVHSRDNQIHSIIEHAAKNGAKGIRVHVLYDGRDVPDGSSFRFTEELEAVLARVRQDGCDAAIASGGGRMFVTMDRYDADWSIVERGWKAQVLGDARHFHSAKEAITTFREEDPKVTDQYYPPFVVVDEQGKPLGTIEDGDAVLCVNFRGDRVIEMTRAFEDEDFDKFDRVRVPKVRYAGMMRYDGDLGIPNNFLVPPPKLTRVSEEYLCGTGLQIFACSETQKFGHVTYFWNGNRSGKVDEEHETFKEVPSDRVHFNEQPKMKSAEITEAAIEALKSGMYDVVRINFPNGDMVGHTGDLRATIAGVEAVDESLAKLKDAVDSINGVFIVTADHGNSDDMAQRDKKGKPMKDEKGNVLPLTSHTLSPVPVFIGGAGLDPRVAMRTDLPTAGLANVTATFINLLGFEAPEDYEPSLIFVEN
# Phosphoglycerate kinase, glycosomal (Trypanosoma brucei brucei), sequence (P07378 whole entry, looked up): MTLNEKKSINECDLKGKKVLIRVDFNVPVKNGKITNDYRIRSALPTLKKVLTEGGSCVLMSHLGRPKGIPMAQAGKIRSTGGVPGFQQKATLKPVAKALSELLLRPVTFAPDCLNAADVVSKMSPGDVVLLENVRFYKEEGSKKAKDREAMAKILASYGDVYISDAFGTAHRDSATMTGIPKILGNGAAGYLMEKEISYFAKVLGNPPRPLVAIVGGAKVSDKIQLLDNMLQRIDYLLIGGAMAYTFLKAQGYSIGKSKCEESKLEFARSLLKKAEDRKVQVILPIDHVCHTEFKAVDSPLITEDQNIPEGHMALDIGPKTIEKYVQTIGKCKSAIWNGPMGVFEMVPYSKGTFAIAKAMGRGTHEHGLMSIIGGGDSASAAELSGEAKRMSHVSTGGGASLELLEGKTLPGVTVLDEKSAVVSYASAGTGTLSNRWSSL
# DNA dC->dU-editing enzyme APOBEC-3G (Homo sapiens), sequence (Q9HC16 whole entry, looked up): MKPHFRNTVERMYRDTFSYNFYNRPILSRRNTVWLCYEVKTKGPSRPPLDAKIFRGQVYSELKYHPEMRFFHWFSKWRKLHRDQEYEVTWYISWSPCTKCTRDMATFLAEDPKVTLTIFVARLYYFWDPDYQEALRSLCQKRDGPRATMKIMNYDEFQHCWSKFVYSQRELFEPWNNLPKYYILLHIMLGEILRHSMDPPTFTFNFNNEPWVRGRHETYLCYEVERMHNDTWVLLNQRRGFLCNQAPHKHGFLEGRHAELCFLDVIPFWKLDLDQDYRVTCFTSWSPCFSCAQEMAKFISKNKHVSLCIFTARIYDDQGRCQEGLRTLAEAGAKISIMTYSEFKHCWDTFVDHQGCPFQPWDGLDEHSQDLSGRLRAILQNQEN
# Bile acid receptor (Homo sapiens), sequence (Q96RI1 whole entry, looked up): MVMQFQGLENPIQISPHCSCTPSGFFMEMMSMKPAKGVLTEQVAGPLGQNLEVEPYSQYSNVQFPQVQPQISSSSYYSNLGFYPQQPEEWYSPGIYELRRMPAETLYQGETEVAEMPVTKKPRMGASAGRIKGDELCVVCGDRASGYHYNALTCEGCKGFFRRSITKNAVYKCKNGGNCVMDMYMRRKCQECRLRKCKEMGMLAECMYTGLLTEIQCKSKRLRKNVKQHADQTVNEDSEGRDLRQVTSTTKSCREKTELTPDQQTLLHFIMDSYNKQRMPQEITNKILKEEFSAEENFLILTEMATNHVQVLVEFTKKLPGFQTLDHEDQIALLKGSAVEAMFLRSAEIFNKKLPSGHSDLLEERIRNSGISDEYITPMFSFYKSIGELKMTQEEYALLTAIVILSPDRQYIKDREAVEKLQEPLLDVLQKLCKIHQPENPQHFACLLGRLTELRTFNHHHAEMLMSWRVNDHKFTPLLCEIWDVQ
# Vitamin D3 receptor (Homo sapiens), sequence (P11473 whole entry, looked up): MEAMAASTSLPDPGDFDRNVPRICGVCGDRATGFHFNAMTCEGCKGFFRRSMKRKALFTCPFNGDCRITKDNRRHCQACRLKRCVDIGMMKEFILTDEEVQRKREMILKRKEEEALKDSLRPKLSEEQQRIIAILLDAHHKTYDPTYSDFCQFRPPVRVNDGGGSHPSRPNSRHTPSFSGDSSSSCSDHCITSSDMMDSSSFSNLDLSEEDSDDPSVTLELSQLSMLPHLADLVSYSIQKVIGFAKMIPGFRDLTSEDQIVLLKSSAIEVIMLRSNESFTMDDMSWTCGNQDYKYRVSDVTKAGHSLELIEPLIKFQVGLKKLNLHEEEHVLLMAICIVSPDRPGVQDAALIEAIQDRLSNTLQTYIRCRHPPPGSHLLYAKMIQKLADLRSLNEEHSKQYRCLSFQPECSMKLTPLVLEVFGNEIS
# Peroxisome proliferator-activated receptor gamma (Homo sapiens), sequence (P37231 whole entry, looked up): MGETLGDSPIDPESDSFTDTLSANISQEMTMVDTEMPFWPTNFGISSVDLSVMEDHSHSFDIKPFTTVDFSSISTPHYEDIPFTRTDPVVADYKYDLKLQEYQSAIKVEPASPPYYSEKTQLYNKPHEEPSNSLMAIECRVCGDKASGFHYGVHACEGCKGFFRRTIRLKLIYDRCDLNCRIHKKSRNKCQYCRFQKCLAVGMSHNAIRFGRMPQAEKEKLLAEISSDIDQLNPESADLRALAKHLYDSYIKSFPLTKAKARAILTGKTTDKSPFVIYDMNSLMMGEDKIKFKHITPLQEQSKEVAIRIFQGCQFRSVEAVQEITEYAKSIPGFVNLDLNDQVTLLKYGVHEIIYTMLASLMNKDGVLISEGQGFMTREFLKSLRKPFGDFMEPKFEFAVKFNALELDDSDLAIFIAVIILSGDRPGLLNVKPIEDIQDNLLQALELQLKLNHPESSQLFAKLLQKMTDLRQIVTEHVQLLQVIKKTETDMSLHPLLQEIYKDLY
# Peroxisome proliferator-activated receptor delta (Homo sapiens), sequence (Q03181 whole entry, looked up): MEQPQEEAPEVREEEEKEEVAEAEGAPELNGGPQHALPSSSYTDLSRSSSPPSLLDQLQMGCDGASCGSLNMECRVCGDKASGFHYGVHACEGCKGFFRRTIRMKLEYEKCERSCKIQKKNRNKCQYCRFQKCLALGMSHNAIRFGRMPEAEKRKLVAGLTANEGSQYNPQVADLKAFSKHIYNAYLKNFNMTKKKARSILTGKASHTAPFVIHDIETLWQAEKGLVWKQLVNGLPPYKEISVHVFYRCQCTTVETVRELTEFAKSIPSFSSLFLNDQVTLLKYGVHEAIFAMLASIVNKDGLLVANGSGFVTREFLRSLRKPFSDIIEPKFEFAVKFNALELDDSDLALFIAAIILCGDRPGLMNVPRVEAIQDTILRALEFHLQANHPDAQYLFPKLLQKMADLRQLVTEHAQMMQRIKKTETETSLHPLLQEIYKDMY
compound,measurement,setting,value
CC1(C)O[C@H]2C[C@@H]3[C@H]4CCC5=CC(=O)C=C[C@]5(C)[C@@]4(F)[C@@H](O)C[C@]3(C)[C@]2(C(=O)CO)O1,Potency,[1],inactive
CCCCCN(C)CCC(O)(P(=O)(O)O)P(=O)(O)O,outcome,[2],inactive
same,outcome,[3],inactive
same,outcome,[4],inactive
same,Potency,[1],inactive
same,Potency,[5],inactive
same,Potency,[6],inactive
CCOC(=O)O[C@]1(C(=O)OCCl)CC[C@@H]2[C@H]3CCC4=CC(=O)C=C[C@]4(C)[C@@H]3[C@@H](O)C[C@@]21C,Potency,[1],inactive
COc1ccc(-c2coc3cc(O)ccc3c2=O)cc1,outcome,[7],inactive
O=c1cc(-c2ccccc2)oc2cc(O)c(O)c(O)c12,outcome,[7],inactive
COc1ccc2c3c1OC1C[C@@H](O)C=C[C@@]31CCN(C)C2 (stereo partly specified),Potency,[1],inactive
same,outcome,[7],inactive
O=C(NCCN1CCOCC1)c1ccc(Cl)cc1,outcome,[2],inactive
same,outcome,[3],inactive
same,outcome,[4],inactive
same,Potency,[1],inactive
same,Potency,[5],inactive
same,Potency,[6],inactive
Nc1ncnc2c1ncn2[C@@H]1O[C@@H](CO)[C@H](O)[C@H]1O,Potency,[1],inactive
COc1ccc(-c2coc3cc(O)cc(O)c3c2=O)cc1,outcome,[7],inactive
COc1ccc(Cc2nccc3cc(OC)c(OC)cc23)cc1OC,outcome,[2],inactive
same,outcome,[3],inactive
same,outcome,[4],inactive
same,Potency,[5],inactive
same,Potency,[6],inactive
same,outcome,[7],inactive
CC(=O)O[C@]1(C(C)=O)CC[C@H]2[C@@H]3C=C(Cl)C4=CC(=O)[C@@H]5C[C@@H]5[C@]4(C)[C@H]3CC[C@@]21C,outcome,[2],inactive
same,outcome,[3],inactive
same,outcome,[4],inactive
same,Potency,[1],inactive
same,Potency,[5],inactive
same,Potency,[6],inactive
same,outcome,[8],inactive
COc1ccc(C2Sc3ccccc3N(CCN(C)C)C(=O)C2OC(C)=O)cc1 (stereo unspecified),Potency,[1],inactive
O=c1c(O)c(-c2ccc(O)cc2)oc2cc(O)cc(O)c12,outcome,[7],inactive
same,outcome,[9],inactive
same,activation,[10],-2.66% (inactive) and -3.79% (inactive)
same,max response,[11],-17.2% and 39.5%
same,outcome,[12],inactive
same,Potency,[13],inactive
CCn1cc(C(=O)O)c(=O)c2ccc(C)nc21,outcome,[2],inactive
same,outcome,[3],inactive
same,outcome,[4],inactive
same,Potency,[1],inactive
same,Potency,[5],inactive
same,Potency,[6],inactive
same,Potency,[14],inactive
same,outcome,[9],inactive
same,outcome,[15],inactive
same,Potency,[13],inactive
same,outcome,[8],inactive
CCCCCCCCCCCC1=C(O)C(=O)C=C(O)C1=O,outcome,[7],inactive
COc1cc2ncnc(Nc3ccc(F)c(Cl)c3)c2cc1OCCCN1CCOCC1,Potency,[1],inactive
CC1(C)CCC2=C(O1)c1ccccc1C(=O)C2=O,outcome,[4],inactive
same,Potency,[1],5.01 µM (active)
same,Potency,[5],22.4 µM (active)
same,Potency,[6],22.4 µM (active)
C[N+](C)(C)CC(=O)O,outcome,[2],inactive
same,outcome,[3],inactive
same,outcome,[4],inactive
same,Potency,[5],inactive
same,Potency,[6],inactive
CS(=O)c1ccc(-c2nc(-c3ccc(F)cc3)c(-c3ccncc3)[nH]2)cc1 (stereo unspecified),outcome,[7],inactive
COCCCCC(=NOCCN)c1ccc(C(F)(F)F)cc1,Potency,[1],inactive
same,outcome,[7],inactive
O=C(O)c1cc(O)c2c(c1)C(=O)c1cccc(O)c1C2=O,outcome,[7],inactive
same,Potency,[14],inactive
same,activation,[10],1.5% (inactive)
O=C(O)c1c(Cl)c(Cl)c(Cl)c(Cl)c1-c1c2cc(I)c(=O)c(I)c-2oc2c(I)c(O)c(I)cc12,Potency,[1],20 µM (active)
O=c1[nH]cnc2c1ncn2[C@H]1CC[C@@H](CO)O1,Potency,[1],inactive
same,Potency,[14],inactive
same,outcome,[16],inactive
same,activation,[10],10.5% (inactive) and 6.23% (inactive)
same,max response,[11],45.2%
same,outcome,[12],inactive
same,outcome,[15],inactive
Cc1cnc(C(=O)O)c[n+]1[O-],Potency,[1],inactive
CC(C)[C@H](CO)Nc1nc(Nc2ccc(C(=O)O)c(Cl)c2)c2ncn(C(C)C)c2n1,Potency,[1],inactive
same,outcome,[7],inactive
O=c1cc(-c2ccccc2)oc2cc(O)cc(O)c12,Potency,[1],inactive
same,outcome,[7],inactive
same,activation,[10],-10.9% (inactive)
C[C@@H](O)[C@H]1C(=O)N2C(C(=O)O)=C(S[C@@H]3CN[C@H](C(=O)N(C)C)C3)[C@H](C)[C@H]12,Potency,[1],inactive
O=C(O)c1cc(-c2ccccc2)nc2ccccc12,Potency,[1],inactive
same,activation,[17],-15.7% (inactive)
same,outcome,[18],inactive
same,outcome,[9],inactive
same,max response,[11],54.7%
same,outcome,[12],inactive
same,Potency,[13],inactive
O=C(O)Cc1cccc2ccccc12,Potency,[1],inactive
same,outcome,[9],inactive
same,max response,[11],10.6% and 0.107%
same,outcome,[12],inactive
same,Potency,[13],inactive
same,outcome,[8],inactive
